Screening data as filed in PubChem BioAssay.
LmPK inhibitor: qHTS Assay for Inhibitors of Leishmania Mexicana Pyruvate Kinase (LmPK); purified LmPK, Kinase-Glo ATP luminescence, 1 h; AID 1721, 2009; 290,000 tested, 0.37% active; Q27686; Potency, µM (doses to about 57.5 µM), for the others: at the highest dose activity change, negative = inhibition, usual class: inhibitors; also: potency is read from the fitted curve at half-maximal effect; % is scaled to controls: 0 for no effect and ±100 for the full control effect
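Kinase-Glo luminescence read after 1 h RT reaction of 0.1 nM LmPK with 0.5 mM PEP and 0.1 mM ADP. Activity scaled between uninhibited and enzyme-free controls.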
Shiga toxin inh: A qHTS for Small Molecule Inhibitors of Shiga Toxin | Vero cells, Shiga toxin protein synthesis inhibition reporter | inhibition, % at 38.7 µM | 290,000 tested, 9.2% active; in the data active = inhibition mostly above about 28%, no sharp cut-off; inactive = mostly below about 43%; also: 0% is about no effect
Giardia FBPA inh: qHTS Assay for Inhibitors of Fructose-1,6-bisphosphate Aldolase from Giardia Lamblia. Potency, µM (series often up to 59.6 µM), for inactives: top-dose activity, negative = inhibition, hits mostly inhibitors. purified Giardia FBPA. AID 2451, 2010. A8B2U2. 290,000 tested, 0.71% active; also: potency is read from the fitted curve at half-maximal effect; % is scaled to controls: 0 for no effect and ±100 for the full control effect; nearly all actives have a fitted effect of over 55% in size
Target sequence (A8B2U2 whole entry, looked up): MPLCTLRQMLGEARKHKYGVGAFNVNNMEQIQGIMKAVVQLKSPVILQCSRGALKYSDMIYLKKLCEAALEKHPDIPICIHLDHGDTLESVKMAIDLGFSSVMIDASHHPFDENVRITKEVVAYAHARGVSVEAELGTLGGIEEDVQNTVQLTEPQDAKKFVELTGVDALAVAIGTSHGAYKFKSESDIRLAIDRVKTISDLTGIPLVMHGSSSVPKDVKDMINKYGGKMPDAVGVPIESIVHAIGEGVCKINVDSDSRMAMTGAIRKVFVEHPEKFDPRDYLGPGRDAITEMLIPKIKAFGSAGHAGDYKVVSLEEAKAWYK
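Giardia FBPA (40 nM reagent) was preincubated 10 min at RT with compound (up to 57.5 uM final), then substrate plus GAPDH/TPI/NAD/arsenate coupling system with diaphorase/resazurin was added; resorufin fluorescence (525/598 nm) was read after 20 min.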
RE007 growth inh: qHTS Assay for Inhibitors of the HIV-1 protein Vpr; S. pombe RE007 Vpr strain, BacTiter-Glo ATP luminescence, 24 h; Potency, µM (series often up to 92.2 µM), inactives show at the top dose activity change, negative = less growth, hits mostly inhibitors; 360,000 tested, 0.21% active; AID 651644, 2012; active = well fitted falling curve with a large enough effect; inconclusive = small, poorly fitted or top-dose-only effect; inactive = no such curve, though single readings can be large or run the other way; also: potency is read from the fitted curve at half-maximal effect; % is scaled to controls: 0 for no effect and ±100 for the full control effect; nearly all actives have a fitted effect of over 50% in size
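Fission yeast RE007 carrying one integrated HIV-1 vpr copy, seeded at OD 0.01 in PMG+AL medium with 23 nL pinned compound. Grown 24 h at 30 degrees; viability read by BacTiter-Glo luminescence after 5 min.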
Tb PYK inh: qHTS of Trypanosoma Brucei Inhibitors. pyruvate kinase (Trypanosoma brucei), Q57TT1. TbPYK enzyme, Kinase-Glo Plus ATP luminescence, 45 min. Potency, µM (series often up to 76.8 µM), for the others: top-dose activity, negative = inhibition, hits mostly inhibitors. 410,000 tested, 0.12% active. AID 624173, 2012; also: potency is read from the fitted curve at half-maximal effect; % is scaled to controls: 0 for no effect and ±100 for the full control effect; nearly all actives have a fitted effect of over 50% in size
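Luminescence from Kinase-Glo Plus, added after a 45-minute room-temperature reaction, served as the end-point read-out. The enzyme and substrate were preincubated with compound before ADP (130 uM final) initiated turnover. Concentration-effect curves came from normalized qHTS data.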
Cycloheximide cs: Cycloheximide Counterscreen for Small Molecule Inhibitors of Shiga Toxin; cell reporter, cycloheximide protein synthesis inhibition counterscreen; max response, %; 300,000 tested, 12% active; AID 2314, 2010; in the data active = max response mostly above about 13%, no sharp cut-off; inactive = mostly below about 14%; also: read at 38.3 µM for the half of the compounds with a filed dose; 0% is about no effect
* = called active by the depositor; ? = inconclusive; / = not tested or not shown; + = active, no number; [ ] = another dose, or the depositor's remark. This is one part of a sample in which hits are shown more often than they occur. Unless noted, calls follow the shape of the dose curve; as a rule, active = well fitted curve in the direction sought with a large enough effect; inconclusive = small, poorly fitted or top-dose-only effect, or another doubt; inactive = no such curve, though single readings can be large; an effect the other way counts as inactive or inconclusive.

SMILES	LmPK inhibitor	Shiga toxin inh	Giardia FBPA inh	RE007 growth inh	Tb PYK inh	Cycloheximide cs
Cc1ccc(-c2nc(-c3nccc4ccccc34)oc2-c2ccccc2)cc1	-5.8%	97.7*	-13.8%	/	3.4%	22.4*
CCCCCCCC#Cc1ccccc1/C=N/S(=O)c1ccc(C)cc1 (centres undefined)	4.6%	-5.2	-1.0%[12.9 µM]	?	20µM*	-1.5
O=C(N/N=C/c1ccc(Br)s1)c1cccc([N+](=O)[O-])c1	1.9%	6.3	-2.3%	-28.9%	0.1%	-3.2
Cc1nc(Nc2c(Cl)cccc2Cl)sc1C(=O)Nc1ccccc1	3.4%	21.3	2.2%	0.2%	-0.9%	19.0*
Cc1cc(O)c(Sc2ncn[nH]2)cc1NS(=O)(=O)c1ccc(Cl)cc1	/	/	/	1.7%	10.8%	/
O=C(CSc1ccccc1)N1CCN(c2ccccc2)CC1	-0.9%	85.2*	-2.4%	-19.4%	-2.3%	17.1
CCCOc1ccc(-c2nn(-c3ccccc3)cc2C2NC(=O)NC(C)=C2C(=O)OC)cc1C (centres undefined)	/	/	/	/	-3.5%	/
CC(=O)N1CCc2cc(S(=O)(=O)NCC(=O)NCc3ccc(F)cc3)ccc21	8.7%	-13.2	/	6.1%	-1.5%	6.2
Cc1ccc2nc(-c3ccc(NS(=O)(=O)c4ccccc4)cc3)sc2c1	3.3%	+	2.2%	6.9%	2.4%	29.3*
Cc1ccc(Cl)cc1N1CCN(S(=O)(=O)c2ccc3c(c2)CC(=O)N3C)CC1	-1.6%	-3.0	14.8%	-10.3%	0.0%	1.7
Cc1ccc(O)c(C2=Nc3ccccc3N=C(c3ccco3)C2)c1	-1.7%	22.7	-0.1%	-6.2%	7.3%	23.8*
Cn1nnc2c(NCCc3ccccc3)ncnc21	/	/	/	/	18.0%	/
Nc1c(C(=O)Nc2ccccc2)sc2nc(-c3ccco3)ccc12	-0.8%	94.6*	-0.5%	-5.0%	-4.6%	26.8*
O=C(Nc1ccc(Br)cn1)c1ccc(Cl)s1	-3.2%	84.0*	5.3%	-21.5%	1.2%	54.0*
OC[C@H]1O[C@@H](c2nc(-c3ccccc3Br)no2)[C@H](O)[C@@H](O)[C@H]1O	/	/	/	6.1%	1.1%	/
CC(=O)c1ccc(N=Nc2ccc(N)cc2)cc1	-23.1%	55.6*	3.7%	-23.1%	-2.1%	28.0*
COC(C(=O)Nc1ccnn1C1CCN(Cc2ccc(Cl)s2)CC1)c1ccccc1 (centres undefined)	1.6%	7.9	-4.2%	-0.7%	2.0%	-2.6
CC1(C)CC(=O)c2sc(NS(=O)(=O)c3ccc([N+](=O)[O-])cc3)nc2C1	5.6%	-6.8	-22.1%	2.8%	11.3%	46.4*
Fc1ccc2nc(Nc3nc4cc5c(cc4s3)OCO5)sc2c1	-1.9%	79.8*	9.3%	-12.8%	31.3%	59.2*
CC(=O)c1sc(NC(=O)C2COc3ccccc3O2)nc1C (centres undefined)	-26.0%	35.7	4.7%	-22.2%	-7.8%	21.4*
Cc1cccc2nc(CSCc3ccco3)cn12	-18.1%	82.4*	?	-7.3%	6.3%	30.9*
COc1ccc(CC(=O)Nc2ccc(C(=O)Nc3nccs3)cc2)cc1OC	2.9%	30.2	2.2%	7.9%	6.2%	9.5
Cc1ccc(NC(=O)CC2SCCNC2=O)cc1Cl (centres undefined)	-2.8%	48.3*	-7.1%	0.8%	4.8%	23.3*
CCc1nc2ccc(C(=O)N(C)CC(=O)Nc3ccc(F)c(F)c3F)cc2nc1CC	/	/	/	4.2%	11.7%	/
Cn1c(-c2nnn(-c3ccc(F)cc3)n2)cc2ccccc21	-13.3%	65.1*	4.3%	/	/	54.8*
SMILES	LmPK inhibitor	Shiga toxin inh	Giardia FBPA inh	RE007 growth inh	Tb PYK inh	Cycloheximide cs
O=C(COc1ccc(Br)cc1Cl)N1CCN(c2ccccn2)CC1	-10.5%	-23.3	/	-1.9%	-8.2%	-3.0
N#Cc1cnc(Nc2ccc(F)cc2)nc1N	-4.3%	33.4	0.4%	4.6%	-4.0%	24.1*
CCOc1ccc(CCNc2ncnc3onc(C)c23)cc1OCC	/	/	/	/	-1.6%	/
COc1ccc(C(=O)c2sc3nc(-c4ccc(OC)cc4)ccc3c2N)cc1	0.9%	39.8	-0.2%	10.3%	-0.4%	22.0*
N/C(=N\OC(=O)c1ccc(F)cc1)c1ccccc1	7.94µM*	150.4*	1.8%	?	?	58.8*
COc1ccc(NC(=O)c2cc(-c3ccccc3Cl)no2)cc1	1.4%	68.8*	-0.2%	-4.5%	-7.8%	32.4*
CNc1cc(C(F)(F)F)nc(-c2ccccn2)n1	0.3%	-4.2	19.0%	24.4%	10.9%	7.4
O=c1[nH]c(=S)[nH]c2c1C(c1ccc(F)cc1)OC(C1CCCCC1)C2 (centres undefined)	/	/	/	1.3%	-4.4%	/
Oc1ccc(-c2csc(Nc3ccccn3)n2)c(O)c1	2.4%	130.6*	1.7%	-14.8%	2.0%	34.0*
O=C(COC(=O)c1ccccc1SCC(=O)NC1CCS(=O)(=O)C1)NC1CCS(=O)(=O)C1 (centres undefined)	0.1%	-5.6	4.9%	-5.1%	1.5%	-0.9
COc1ccc(/C(N)=N/OC(=O)COc2ccccc2Cl)cc1	-3.4%	25.6*	4.0%	19.7%	-11.6%	45.8*
NCCNc1cccc2ccccc12	/	/	/	/	1.0%	/
CC1CCN(C(=O)CSc2nnc(-c3ccccc3F)o2)CC1	1.5%	56.0*	/	-22.4%	-9.0%	14.6
COc1ccc(NC(=O)c2ccc(-c3nc(CSc4ccc(C)cc4)c(C)o3)cc2)cc1Cl	/	/	/	/	0.6%	/
COc1cccc(NC(=O)c2ccccc2-c2nc(-c3ccc(Cl)cc3)no2)c1	3.6%	62.4*	0.5%	-2.4%	-9.6%	59.1*
Cc1cc(N2CCC(C)CC2)nc2ccc(N3C(=O)CCC3=O)cc12	6.6%	13.8	-13.5%	2.1%	-1.3%	17.8*
COc1cc(C2C(C#N)=C(N)Oc3cc(C)n(CCN4CCOCC4)c(=O)c32)cc(OC)c1OC (centres undefined)	-8.1%	52.4	1.0%	-19.2%	1.0%	40.7*
COc1cccc(NC(=O)C2CCN(C(=O)[C@@H]3Cc4ccccc4CN3)CC2)c1	5.2%	11.8	/	4.8%	0.0%	38.2*
Clc1ccc(CSc2snnc2-c2ccccc2)cc1	8.2%	27.4	0.0%	-1.7%	-6.7%	23.3*
CCOC(=O)c1c(C)c(-c2ccccc2)n(CC(=O)Nc2cc(C)ccc2OC)c1C	/	/	/	/	1.3%	/
CCOc1cccc(C(=O)Nc2ccc(N(CC)CC)cc2)c1	-1.5%	15.3	-5.3%	1.5%	?	16.4
CCOc1ccc(-c2cc(C(=O)NCC3CCCO3)c3ccccc3n2)cc1 (centres undefined)	3.4%	65.1*	0.2%	3.2%	0.7%	23.9*
O=C(Nc1ccc(OC(F)(F)F)cc1)c1[nH]ncc1[N+](=O)[O-]	-3.7%	78.3*	7.8%	-13.1%	-0.9%	42.5*
